Rows were chosen to be rich in hits. Some 3.4% of all compounds tested hit in one or more screens of this group.
Bst PK mod: modulators of Bacillus stearothermophilus pyruvate kinase. purified pyruvate kinase, luminescence ATP production; ribose 5-phosphate activator present at AC10. Potency, µM. 51,000 compounds, 1.2% hits. AID 361; in the data active = potency below about 11 µM; inconclusive = mostly about 12 µM to 25 µM;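 the screen sought inhibitors and activators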;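 note: scaled between full activation by ribose 5 phosphate and full inhibition by luteolin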
GBA mod: modulators of human glucocerebrosidase. AID 360. P04062. Potency, µM. 48,000 compounds, 1.1% hits. purified enzyme, resorufin glucoside fluorescence (screen aimed at inhibitors), 20 min; in the data active = potency below about 15 µM; inconclusive = mostly about 16 µM to 33 µM;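 note: the screen sought inhibitors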
Target sequence (P04062 whole entry, looked up): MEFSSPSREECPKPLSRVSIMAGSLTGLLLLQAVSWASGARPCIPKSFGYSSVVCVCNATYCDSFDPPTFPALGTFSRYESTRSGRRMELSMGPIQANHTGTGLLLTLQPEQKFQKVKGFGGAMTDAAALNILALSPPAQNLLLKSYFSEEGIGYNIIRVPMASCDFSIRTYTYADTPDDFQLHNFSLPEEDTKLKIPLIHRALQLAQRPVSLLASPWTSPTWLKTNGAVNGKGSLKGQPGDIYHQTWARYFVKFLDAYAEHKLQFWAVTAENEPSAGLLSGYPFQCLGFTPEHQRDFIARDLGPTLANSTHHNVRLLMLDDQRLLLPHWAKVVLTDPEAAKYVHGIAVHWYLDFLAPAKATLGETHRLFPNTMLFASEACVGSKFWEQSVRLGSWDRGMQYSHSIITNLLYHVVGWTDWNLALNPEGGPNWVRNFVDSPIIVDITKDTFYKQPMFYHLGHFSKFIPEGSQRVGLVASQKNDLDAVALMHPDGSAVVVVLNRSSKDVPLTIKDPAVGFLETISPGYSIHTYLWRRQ
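Wild-type enzyme at 0.2 nM final in 50mM citric acid/KH2PO4, 10mM sodium taurocholate, 0.01% tween-20, pH 5.9, with resorufin beta-D-glucopyranoside at 30 uM final. Compounds titrated, 20 min at RT, red fluorescence read; AC50 from titration.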
FLuc inh: blocks Photinus pyralis firefly luciferase activity; P08659; purified firefly luciferase, luminescence, 8 min; Potency, µM (doses to about 57.1 µM), for the others: at the top dose activity change, negative = inhibition, hits mostly inhibitors; 72,000 compounds, 2.2% hits; AID 411; active = well fitted inhibition curve with a large enough effect; inconclusive = small, poorly fitted or top-dose-only effect; note: % is set by controls: 0 for no effect and ±100 for the full control effect; nearly all actives have a fitted effect of over 40% in size
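Inhibition of light generation by firefly luciferase from ATP and luciferin was profiled with concentration-response curves per sample, ATP held at 10 uM within the enzyme's linear range. Plates were read by luminescence after an 8-minute ambient incubation.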
* hit, by the source's call; i = inactive; ? = inconclusive; . = not tested or not shown; [ ] = dose if it differs, or a comment. Potency is the fitted concentration of half-maximal effect.

SMILES	Bst PK mod	GBA mod	FLuc inh
N#Cc1cc2c(nc1SCc1cccnc1)CCC2	>57	>77	1%
CNc1ccc(C(O)(C(F)(F)F)C(F)(F)F)cc1C(O)(C(F)(F)F)C(F)(F)F	>57	13*	2%
CC(C)Oc1cccc(C(=O)Nc2ccc(NC(=O)c3ccco3)cc2)c1	>57	11*	-2%
Cc1ccc(S(=O)(=O)c2c(N)n(/N=C/c3ccco3)c3nc4ccccc4nc23)cc1	>57	>77	-3%
COCC(=O)N1CCC2(CC1)CCN(c1ccncc1)CC2	.	.	0%[11.4 µM]
Cc1ccc(-c2cc(C(=O)N3CCCC3)no2)cc1	7.9*	>77	4µM*
O=C(O)C[C@@H]1CCCc2ccccc2[C@H]1O	.	.	4%
COc1cccc2cc(-c3cn4cccc(C)c4n3)c(=O)oc12	>57	>77	-7%
C=CCN1C(=NC(=O)CCCC(=O)O)SC2CS(=O)(=O)CC21 (configuration not stated)	>57	>77	1%
COc1ccc(-c2nc(-c3ccncc3)no2)cc1OC	i	>77	?
O=C(Nc1ccon1)c1cc2c(s1)CCCCCC2	.	.	25µM*
CC1CCCC(C)N1C(=O)c1cc(F)c(F)cc1Cl (configuration not stated)	.	>77	-2%
CC(=O)NCCNc1nc(-c2ccccc2C(F)(F)F)nc2ccccc12	.	.	-1%[2.29 µM]
COC(=O)CSc1nc(N)c2c3c(sc2n1)CCCC3	?	.	13µM*
O=c1[nH]c2[nH]c(=S)[nH]c(=S)c2[nH]1	.	.	-7%[11.4 µM]
c1cnc2c(SCc3ccc(-c4nnco4)cc3)cccc2c1	2.4*	>77	-14%
O=C(OCC(=O)N1CCc2ccccc21)c1cccnc1	>57	>77	-6%
O=C(COC(=O)C1CCC1)NCc1ccccc1Cl	>57	>77	16µM*
Cn1cccc1C(=O)N1CCC2(CCCN(Cc3ccccc3)C2)CC1	.	.	-2%[11.4 µM]
Cc1cc(N/C=C/C(=O)c2cccc3ccccc23)no1	9.3*	.	0%[25.5 µM]
COC(=O)c1ccc(Cl)c(NC(=O)CN2CCOCC2)c1	>57	>77	-2%
O=C(Nc1ccc(-c2nc3ccccc3o2)c(O)c1)c1cc(-n2cnnc2)ccc1Cl	.	.	-1%
